Experimental findings from ChEMBL document CHEMBL1961873, “Compounds: GSK PKIS; Assays: Nanosyn kinase panel” (2012) are described below.

Sequence of Macrophage-stimulating protein receptor (Homo sapiens) (Q04912 25-304 limits assumed): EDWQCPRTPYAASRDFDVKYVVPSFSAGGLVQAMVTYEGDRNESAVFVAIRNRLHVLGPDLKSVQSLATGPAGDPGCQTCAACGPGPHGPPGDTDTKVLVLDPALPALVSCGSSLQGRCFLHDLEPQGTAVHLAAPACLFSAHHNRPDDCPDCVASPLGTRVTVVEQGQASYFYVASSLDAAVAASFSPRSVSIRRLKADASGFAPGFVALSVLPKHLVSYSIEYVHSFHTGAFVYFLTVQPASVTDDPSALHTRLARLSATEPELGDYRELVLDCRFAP
Sequence of Macrophage-stimulating protein receptor (Homo sapiens) (Q04912 310-1400 limits assumed): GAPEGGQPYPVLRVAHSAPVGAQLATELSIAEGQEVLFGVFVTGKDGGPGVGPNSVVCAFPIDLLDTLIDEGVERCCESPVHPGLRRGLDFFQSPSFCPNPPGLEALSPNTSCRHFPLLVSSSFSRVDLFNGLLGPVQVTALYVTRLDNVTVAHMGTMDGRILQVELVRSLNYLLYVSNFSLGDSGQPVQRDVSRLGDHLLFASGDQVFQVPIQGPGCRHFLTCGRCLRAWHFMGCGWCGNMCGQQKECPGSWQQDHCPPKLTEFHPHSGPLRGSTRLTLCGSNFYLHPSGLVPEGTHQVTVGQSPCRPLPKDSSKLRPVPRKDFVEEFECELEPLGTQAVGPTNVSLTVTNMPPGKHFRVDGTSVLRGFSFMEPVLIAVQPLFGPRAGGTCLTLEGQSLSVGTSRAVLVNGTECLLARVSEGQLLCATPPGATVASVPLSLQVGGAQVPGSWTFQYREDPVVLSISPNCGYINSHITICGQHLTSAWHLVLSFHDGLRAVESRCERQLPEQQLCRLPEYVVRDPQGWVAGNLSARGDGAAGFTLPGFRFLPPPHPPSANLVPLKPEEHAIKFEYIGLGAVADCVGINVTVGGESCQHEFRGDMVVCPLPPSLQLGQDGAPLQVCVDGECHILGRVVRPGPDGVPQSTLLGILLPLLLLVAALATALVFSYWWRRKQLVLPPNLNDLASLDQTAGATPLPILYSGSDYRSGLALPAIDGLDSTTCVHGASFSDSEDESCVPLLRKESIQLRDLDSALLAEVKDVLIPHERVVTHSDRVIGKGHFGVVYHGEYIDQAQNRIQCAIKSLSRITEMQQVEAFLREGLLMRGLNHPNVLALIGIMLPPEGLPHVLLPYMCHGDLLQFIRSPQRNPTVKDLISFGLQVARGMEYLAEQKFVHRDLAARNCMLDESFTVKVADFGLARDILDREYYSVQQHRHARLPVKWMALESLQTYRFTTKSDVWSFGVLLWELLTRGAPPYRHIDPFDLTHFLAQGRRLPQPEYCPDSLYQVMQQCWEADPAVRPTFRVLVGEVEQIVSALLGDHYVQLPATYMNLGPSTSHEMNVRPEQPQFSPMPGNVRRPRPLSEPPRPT

The first assay concerns the target Macrophage-stimulating protein receptor (Homo sapiens) (UniProt Q04912). The conditions noted are these: at 1 µM.
Consider `[O-][S+]1CCN(Cc2ccc(-c3ccc4ncnc(Nc5ccc(OCc6ccccc6)c(Cl)c5)c4c3)o2)CC1`, for which the inhibition (in general, the relative decrease from the control value, in per cent) amounted to 1.89%.

Take `C[C@@H](Oc1cc(-n2cnc3ccc(OCC4CCN(C)CC4)cc32)sc1C(N)=O)c1ccccc1C(F)(F)F`: the inhibition was determined as 9.36%.

`O=S(=O)(CCOCc1ccc(-c2ccc3ncnc(Nc4ccc(OCc5cccc(F)c5)c(Cl)c4)c3c2)o1)c1ccccc1`: the inhibition was determined as 1.46%.

For the compound `CCn1c(-c2nonc2N)nc2ccc(F)cc21`, the inhibition turned out to be 6.19%.

`CC(C)c1ccc(Nc2nccc(-c3cnn4ncccc34)n2)cc1`: the inhibition was 16.8%.

For the compound `CN(c1ccc(NC(=O)Nc2ccc(OC(F)(F)F)cc2)cc1)c1ccnc(Nc2cccc(S(N)(=O)=O)c2)n1`, the inhibition worked out at 90.5%.

As to `COc1cccc(-n2ncc3c(N/N=C/c4ccc(S(C)(=O)=O)cc4)ncnc32)c1`, the inhibition was 44.3%.

For the compound `CC(C)c1ccc2c(c1)NC(=O)/C2=N/Nc1ccc(S(N)(=O)=O)cc1`, the inhibition was -1.8%.

As for `Cc1cc(Cl)cc2c1NC(=O)C2=NNc1ccc(S(N)(=O)=O)cc1`, the inhibition worked out at 0.34%.

As to `c1ccc(Cc2nc3ccc(Nc4ncnc5ccccc45)cc3[nH]2)cc1`, the inhibition was determined as 5.82%.

As for `N#Cc1c(NC(=O)c2ccccc2F)sc2c1CCCC2`, the inhibition is -3.33%.

Turning to `CN(C)c1cc2c(Nc3ccc4c(cnn4Cc4ccccc4)c3)ncnc2cn1`, the inhibition came out at 0.62%.

On to `Nc1nccc(-c2c(-c3ccc(F)cc3)ncn2CCCN2CCOCC2)n1`, for which the inhibition came to 2.17%.

Regarding `Cc1ccc(NC(=O)CC2CC2)cc1-c1ccc(C(=O)NCC2CC2)cc1`, the inhibition was 1.45%.

Turning to `Oc1cccc(-c2nc(-c3ccccc3)[nH]c2-c2ccncc2)c1`, the inhibition stood at 5.25%.

With `Nc1ccc(C#Cc2cncnc2Nc2ccc(OCc3cccc(F)c3)c(Cl)c2)cc1`, the inhibition worked out at 1.71%.

In the case of `NS(=O)(=O)c1ccc(NC=C2C(=O)Nc3ccc4ncsc4c32)cc1`, the inhibition came to 56.3%.

As for `NS(=O)(=O)c1ccc(-c2cc3ccncc3cc2OCc2ccccc2)cc1`, the inhibition was 8.77%.

As to `Cc1cc(O)cc(C)c1/C=C/c1cncc(C(=O)N(C)C)c1`, the inhibition came out at 11%.

For `c1ccc(Nc2ncc(-c3ccccc3)o2)cc1`, the inhibition stood at 9.16%.

On to `COc1cccc(-n2nc(C)c3c(N/N=C(\C)c4ccncc4)ncnc32)c1`, for which the inhibition was -0.1%.

As to `NC(=O)c1sc(-n2cnc3ccccc32)cc1OCc1ccccc1Br`, the inhibition was found to be 9.57%.

Take `CCOc1nccc2c1nc(-c1nonc1N)n2CC`: the inhibition was determined as 5.31%.

With `CN(C)CCCn1c(-c2nonc2N)nc2cnccc21`, the inhibition worked out at 3.53%.

In the case of `NC(=O)c1cccc(Nc2nccc(Nc3cccc(F)c3)n2)c1`, the inhibition stood at 5.75%.

`COC(=O)c1ccc2c(c1)C(=Cc1cc(Br)c(O)c(Br)c1)C(=O)N2`: the inhibition came to 3.36%.

Consider `FC(F)(F)c1ccc(-c2nn3ncccc3c2-c2ccnc(Nc3ccc4c(c3)OCCO4)n2)cc1`, for which the inhibition was 0.63%.

Consider `COc1cc(/C=N/Nc2ncnc3c2cnn3C(C)C)ccc1O`, for which the inhibition worked out at 17.9%.

As to `COC(=O)c1cncc(/C=C/c2c(C)cc(O)cc2C)c1`, the inhibition was determined as 7.09%.

With `COc1cc2ncn(-c3cc(OCc4ccccc4S(C)(=O)=O)c(C#N)s3)c2cc1OC`, the inhibition amounted to 8.3%.

As for `Cc1ccc2c(-c3ccnc(Nc4ccc5c(c4)OCCO5)n3)c(-c3ccc(C(F)(F)F)cc3)nn2n1`, the inhibition turned out to be 4.33%.

With `Cc1ccc(Nc2ccnc(Nc3cccc(C(N)=O)c3)n2)cc1O`, the inhibition was 13.3%.

In another assay the target is Proto-oncogene tyrosine-protein kinase ROS (Homo sapiens) (UniProt P08922). To be noted: at 0.1 µM.
Sequence of Proto-oncogene tyrosine-protein kinase ROS (Homo sapiens) (P08922 whole entry): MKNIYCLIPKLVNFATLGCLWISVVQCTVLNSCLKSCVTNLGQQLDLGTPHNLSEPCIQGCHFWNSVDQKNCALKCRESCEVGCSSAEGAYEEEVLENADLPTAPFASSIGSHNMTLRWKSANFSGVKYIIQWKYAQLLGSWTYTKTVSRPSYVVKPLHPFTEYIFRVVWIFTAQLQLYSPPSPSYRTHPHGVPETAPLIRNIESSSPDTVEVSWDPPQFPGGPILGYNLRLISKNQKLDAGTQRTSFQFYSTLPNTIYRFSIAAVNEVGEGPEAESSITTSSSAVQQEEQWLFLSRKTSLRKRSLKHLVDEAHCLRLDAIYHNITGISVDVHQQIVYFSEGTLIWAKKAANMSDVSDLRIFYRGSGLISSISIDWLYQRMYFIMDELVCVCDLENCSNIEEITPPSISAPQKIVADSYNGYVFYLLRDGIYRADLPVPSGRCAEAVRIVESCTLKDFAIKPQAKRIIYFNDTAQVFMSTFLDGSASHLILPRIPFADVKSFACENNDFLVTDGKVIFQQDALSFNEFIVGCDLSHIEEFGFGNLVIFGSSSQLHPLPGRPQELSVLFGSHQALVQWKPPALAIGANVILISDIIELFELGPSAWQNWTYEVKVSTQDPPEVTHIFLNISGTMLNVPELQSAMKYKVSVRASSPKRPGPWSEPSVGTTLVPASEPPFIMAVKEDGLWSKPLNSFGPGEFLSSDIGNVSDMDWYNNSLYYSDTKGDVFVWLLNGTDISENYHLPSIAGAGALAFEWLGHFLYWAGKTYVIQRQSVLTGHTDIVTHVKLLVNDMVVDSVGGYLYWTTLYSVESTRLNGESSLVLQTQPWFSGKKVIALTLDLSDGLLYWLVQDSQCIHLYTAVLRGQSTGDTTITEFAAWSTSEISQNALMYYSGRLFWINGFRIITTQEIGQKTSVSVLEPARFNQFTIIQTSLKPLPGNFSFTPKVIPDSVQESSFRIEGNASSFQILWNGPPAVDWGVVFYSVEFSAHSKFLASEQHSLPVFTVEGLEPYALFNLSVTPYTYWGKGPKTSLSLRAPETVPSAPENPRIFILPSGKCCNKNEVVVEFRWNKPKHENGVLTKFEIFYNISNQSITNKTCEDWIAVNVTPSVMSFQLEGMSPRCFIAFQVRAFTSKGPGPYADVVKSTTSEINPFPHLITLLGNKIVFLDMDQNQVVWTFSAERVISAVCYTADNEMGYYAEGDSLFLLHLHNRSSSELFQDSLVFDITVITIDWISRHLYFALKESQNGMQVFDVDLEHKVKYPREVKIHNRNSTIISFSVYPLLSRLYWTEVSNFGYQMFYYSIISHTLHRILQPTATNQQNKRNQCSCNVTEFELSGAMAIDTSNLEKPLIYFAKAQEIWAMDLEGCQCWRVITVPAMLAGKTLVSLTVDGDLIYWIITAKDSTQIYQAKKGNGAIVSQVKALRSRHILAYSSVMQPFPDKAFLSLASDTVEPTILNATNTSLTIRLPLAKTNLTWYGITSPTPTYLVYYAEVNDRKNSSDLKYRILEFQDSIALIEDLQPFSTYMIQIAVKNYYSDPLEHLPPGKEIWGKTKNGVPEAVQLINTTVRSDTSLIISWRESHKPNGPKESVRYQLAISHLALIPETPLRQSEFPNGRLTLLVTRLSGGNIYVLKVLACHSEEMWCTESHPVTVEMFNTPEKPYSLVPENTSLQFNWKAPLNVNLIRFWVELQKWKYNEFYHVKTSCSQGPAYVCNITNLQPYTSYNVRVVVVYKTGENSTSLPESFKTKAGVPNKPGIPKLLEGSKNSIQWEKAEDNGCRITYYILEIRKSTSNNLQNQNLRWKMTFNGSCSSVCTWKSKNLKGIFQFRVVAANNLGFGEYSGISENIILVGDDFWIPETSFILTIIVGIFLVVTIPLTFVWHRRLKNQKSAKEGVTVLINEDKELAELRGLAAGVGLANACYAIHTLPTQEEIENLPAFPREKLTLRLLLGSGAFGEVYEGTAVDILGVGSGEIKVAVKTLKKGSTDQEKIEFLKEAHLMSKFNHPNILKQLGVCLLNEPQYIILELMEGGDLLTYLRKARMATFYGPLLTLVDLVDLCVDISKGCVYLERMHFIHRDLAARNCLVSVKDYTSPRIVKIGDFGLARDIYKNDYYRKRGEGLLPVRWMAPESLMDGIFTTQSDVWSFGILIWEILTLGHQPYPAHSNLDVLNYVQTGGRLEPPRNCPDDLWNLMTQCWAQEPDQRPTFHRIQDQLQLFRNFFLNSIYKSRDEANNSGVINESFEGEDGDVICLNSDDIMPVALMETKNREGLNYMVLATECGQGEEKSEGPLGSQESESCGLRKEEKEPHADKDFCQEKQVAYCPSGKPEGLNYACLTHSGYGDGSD
Take `[O-][S+]1CCN(Cc2ccc(-c3ccc4ncnc(Nc5ccc(OCc6ccccc6)c(Cl)c5)c4c3)o2)CC1`: the inhibition is 2.65%.

On to `C[C@@H](Oc1cc(-n2cnc3ccc(OCC4CCN(C)CC4)cc32)sc1C(N)=O)c1ccccc1C(F)(F)F`, for which the inhibition was 0.2%.

As to `O=S(=O)(CCOCc1ccc(-c2ccc3ncnc(Nc4ccc(OCc5cccc(F)c5)c(Cl)c4)c3c2)o1)c1ccccc1`, the inhibition was determined as 2.65%.

For `CCn1c(-c2nonc2N)nc2ccc(F)cc21`, the inhibition is 5.7%.

Turning to `CC(C)c1ccc(Nc2nccc(-c3cnn4ncccc34)n2)cc1`, the inhibition was 19.2%.

Take `CN(c1ccc(NC(=O)Nc2ccc(OC(F)(F)F)cc2)cc1)c1ccnc(Nc2cccc(S(N)(=O)=O)c2)n1`: the inhibition turned out to be 15.2%.

Regarding `NS(=O)(=O)c1ccc(N/N=C2\C(=O)Nc3ccc(Cl)cc32)cc1`, the inhibition was 4.68%.

As to `COc1cccc(-n2ncc3c(N/N=C/c4ccc(S(C)(=O)=O)cc4)ncnc32)c1`, the inhibition is 7.29%.

In the case of `CC(C)c1ccc2c(c1)NC(=O)/C2=N/Nc1ccc(S(N)(=O)=O)cc1`, the inhibition turned out to be 0.66%.

With `Cc1cc(Cl)cc2c1NC(=O)C2=NNc1ccc(S(N)(=O)=O)cc1`, the inhibition came out at 2.22%.

Turning to `c1ccc(Cc2nc3ccc(Nc4ncnc5ccccc45)cc3[nH]2)cc1`, the inhibition worked out at 4.22%.

For `N#Cc1c(NC(=O)c2ccccc2F)sc2c1CCCC2`, the inhibition came to 1.04%.

For the compound `CN(C)c1cc2c(Nc3ccc4c(cnn4Cc4ccccc4)c3)ncnc2cn1`, the inhibition worked out at 2.34%.

Turning to `Nc1nccc(-c2c(-c3ccc(F)cc3)ncn2CCCN2CCOCC2)n1`, the inhibition stood at 5.06%.

Consider `Cc1ccc(NC(=O)CC2CC2)cc1-c1ccc(C(=O)NCC2CC2)cc1`, for which the inhibition came out at 4.69%.

Consider `CCn1c(-c2nonc2N)nc2c(C#CC(C)(C)O)nc(OCCNC)cc21`, for which the inhibition was 6.88%.

Turning to `Oc1cccc(-c2nc(-c3ccccc3)[nH]c2-c2ccncc2)c1`, the inhibition came to 4.41%.

With `Nc1ccc(C#Cc2cncnc2Nc2ccc(OCc3cccc(F)c3)c(Cl)c2)cc1`, the inhibition came out at 1.61%.

For `NS(=O)(=O)c1ccc(NC=C2C(=O)Nc3ccc4ncsc4c32)cc1`, the inhibition turned out to be 17.3%.

For the compound `NS(=O)(=O)c1ccc(-c2cc3ccncc3cc2OCc2ccccc2)cc1`, the inhibition was found to be 5.03%.

Regarding `Cc1cc(O)cc(C)c1/C=C/c1cncc(C(=O)N(C)C)c1`, the inhibition was 3.04%.

Take `c1ccc(Nc2ncc(-c3ccccc3)o2)cc1`: the inhibition turned out to be 7.47%.

Turning to `COc1cccc(-n2nc(C)c3c(N/N=C(\C)c4ccncc4)ncnc32)c1`, the inhibition stood at 2.71%.

Turning to `NC(=O)c1sc(-n2cnc3ccccc32)cc1OCc1ccccc1Br`, the inhibition amounted to 7.48%.

Regarding `CCOc1nccc2c1nc(-c1nonc1N)n2CC`, the inhibition was determined as 5.15%.

On to `CN(C)CCCn1c(-c2nonc2N)nc2cnccc21`, for which the inhibition was 5.53%.

Take `NC(=O)c1cccc(Nc2nccc(Nc3cccc(F)c3)n2)c1`: the inhibition amounted to 18.8%.

With `COC(=O)c1ccc2c(c1)C(=Cc1cc(Br)c(O)c(Br)c1)C(=O)N2`, the inhibition came to 6.38%.

Turning to `FC(F)(F)c1ccc(-c2nn3ncccc3c2-c2ccnc(Nc3ccc4c(c3)OCCO4)n2)cc1`, the inhibition turned out to be 7.87%.

`COc1cc(/C=N/Nc2ncnc3c2cnn3C(C)C)ccc1O`: the inhibition worked out at 11.9%.

Regarding `COc1cc2ncn(-c3cc(OCc4ccccc4S(C)(=O)=O)c(C#N)s3)c2cc1OC`, the inhibition was 27.4%.

For `Cc1ccc2c(-c3ccnc(Nc4ccc5c(c4)OCCO5)n3)c(-c3ccc(C(F)(F)F)cc3)nn2n1`, the inhibition worked out at 1.22%.

Consider `Cc1ccc(Nc2ccnc(Nc3cccc(C(N)=O)c3)n2)cc1O`, for which the inhibition is 17.4%.
